Screening data as filed in PubChem BioAssay.
Most compounds without a hit are left out; they make up all but 1.9% or so of the library.
aSyn yeast inh: rescues yeast growth from alpha-synuclein toxicity | Yeast expressing alpha-synuclein, growth rescue, BacTiter-Glo, 24 h | Potency, µM (highest dose often 46.1 µM), hits mostly activators | hit rate 0.14% among 370,000 | AID 652106; note: nearly all actives have a fitted effect of over 65% in size
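Rescue of yeast growth: cells expressing toxic alpha-synuclein, induced in galactose at OD600 0.02, incubated with compound 24 h at 30 C. ATP luminescence quantified growth; inhibitors of toxicity appear as activators.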
LDHA block: blocks human lactate dehydrogenase A. P00338. purified LDHA, NADH/diaphorase-resazurin fluorescence; active compounds read low. activity change, % (values are at about 110 or 230 µM). hit rate 0.15% among 480,000; in the data active = activity change below about -30%; inconclusive = mostly about -25% to -30%
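LDH5 2 nM; NADH 0.06 mM, pyruvate 0.2 mM; 200 mM Tris pH 7.4, EDTA, Tween-20; 5 min RT. Detection: diaphorase 0.133 mg/mL + resazurin 37 µM, fluorescence ex540/em590 at 0 and 20 min; normalized to enzyme-free and DMSO wells.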
TDP43 rescue: TDP-43 toxicity inhibition in yeast. TDP-43 expressing yeast growth rescue, BacTiter-Glo, 24 h. Potency, µM (doses to about 46.1 µM), actives largely listed as activators. hit rate 1.8% among 410,000; note: nearly all actives have a fitted effect of over 50% in size
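Luminescence from BacTiter-Glo reports growth of TDP-43-expressing yeast after 24 hr at 30 deg C with compound. Cells were raffinose-pregrown to mid-log, then seeded in galactose medium at OD600=0.02.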
Abeta rescue: compounds reversing amyloid beta toxicity in yeast. Potency, µM (highest dose often 46.1 µM), usual class: activators. hit rate 0.063% among 410,000. AID 1347071. yeast expressing A-beta42, growth rescue, OD600, 48 h; response scale: 0% DMSO, 100% iron-clioquinol control; note: nearly all actives have a fitted effect of over 55% in size
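Yeast growth medium received pinned compounds, then yeast cells expressing toxic A-beta were added; plates incubated at 30 C for 48 hr. Growth read as absorbance at 600 nm, normalized to DMSO and equimolar FeCl3 plus clioquinol controls.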
FUS yeast rescue: suppressors of FUS proteinopathy in yeast. S. cerevisiae FUS-expressing, growth rescue, OD600, 24 h. Potency, µM (doses to about 76.6 µM), actives largely listed as activators. hit rate 0.24% among 390,000; note: nearly all actives have a fitted effect of over 55% in size
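FUS-expressing yeast, raffinose-pregrown, induced in 2% galactose minimal medium at OD 0.005; compounds in a dilution series, 24hr at 30C. Growth restoration read as absorbance at 600 nm. CP55940 positive control, DMSO negative.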
PTHR1 ag: PTHR1 (human) receptor agonism | hit rate 0.075% among 410,000 | Potency, µM (highest dose often 115 µM), usual class: activators | HEK293 GP2 PTHR1 cells, GloSensor cAMP luminescence, 1 h; note: nearly all actives have a fitted effect of over 55% in size
Target sequence (Q03431 whole entry, looked up): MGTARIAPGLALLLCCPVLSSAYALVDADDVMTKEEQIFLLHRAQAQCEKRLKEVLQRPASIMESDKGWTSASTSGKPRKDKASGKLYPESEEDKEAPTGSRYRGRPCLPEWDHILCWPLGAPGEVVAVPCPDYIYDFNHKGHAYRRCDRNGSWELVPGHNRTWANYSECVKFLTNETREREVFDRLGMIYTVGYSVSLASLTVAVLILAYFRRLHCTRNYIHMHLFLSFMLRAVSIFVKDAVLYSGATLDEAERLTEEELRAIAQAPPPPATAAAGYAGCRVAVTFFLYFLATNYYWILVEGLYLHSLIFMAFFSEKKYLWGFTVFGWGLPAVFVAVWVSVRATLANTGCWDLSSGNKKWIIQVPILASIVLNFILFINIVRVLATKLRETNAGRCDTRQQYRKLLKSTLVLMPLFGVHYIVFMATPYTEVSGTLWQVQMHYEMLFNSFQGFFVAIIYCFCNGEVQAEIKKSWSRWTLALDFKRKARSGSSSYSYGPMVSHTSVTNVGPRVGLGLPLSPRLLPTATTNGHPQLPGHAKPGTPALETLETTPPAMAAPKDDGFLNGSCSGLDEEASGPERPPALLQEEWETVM
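HEK-293-derived GP2 cells expressing PTHR1 and a GloSensor cAMP reporter, 3,000/well, plated overnight, given luciferin plus IBMX (each 0.5 mM as added) for 1 h at 37 °C, then compound for 1 h at 37 °C. Luminescence was read after 15 min at room temperature.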
Numbers stand for hits; 0 = inactive; ? = inconclusive; - = no result shown; ! = repeats disagree. Unless noted, calls come from the whole dose curve; as a rule, active = well fitted curve in the direction sought with a large enough effect; inconclusive = small, poorly fitted or top-dose-only effect, or another doubt; inactive = no such curve, though single readings can be large; an effect the other way counts as inactive or inconclusive.

SMILES	aSyn yeast inh	LDHA block	TDP43 rescue	Abeta rescue	FUS yeast rescue	PTHR1 ag
CC(C)=CC(=O)O[C@@H]1Cc2cc3ccc(=O)oc3cc2OC1(C)C	0	0	14.1µM	0	0	0
CC1CCC(Nc2ncnc3onc(-c4ccc(Cl)cc4)c23)CC1 (stereo not given)	0	0	20µM	0	0	0
O=C(Nc1cccs1)Nc1ccc(Br)cc1F	0	0	14.1µM	0	0	0
O=c1c2ccc([N+](=O)[O-])cc2ncn1CCOc1ccc(Cl)cc1	0	0	25.1µM	0	0	0
CCn1nc(C)c2c(-c3ccccc3)cc(=O)n(C(C)C(=O)NCCc3ccccc3)c21 (stereo not given)	-	0	?	0	0	0
COc1ccc(OC(F)(F)F)cc1CC1(C)C(=O)Nc2ccc(S(=O)(=O)NC3CCCCC3)cc21 (stereo not given)	0	0	0	0	31.6µM	0
Cc1ccc(NC(=O)c2ccccc2C(F)(F)F)c(F)c1	-	0	-	-	-	-
O=C1[C@@H]2C(c3ccccc3Cl)=NO[C@@H]2C(=O)N1Cc1ccccc1	0	0	14.1µM	?	0	0
O=C(Nc1ccc(F)c(Cl)c1)c1nn(Cc2ccccc2)c(=O)c2ccccc12	-	0	-	-	-	-
N#Cc1ccc(OCCSCc2cccc3ccccc23)cc1	-	0	-	-	-	-
O/N=C(/Cc1ccccc1)c1ccc(O)cc1O	-	0	-	-	-	-
CC(C)c1ccc(S(=O)(=O)NCc2ccc3c(c2)OCO3)cc1	0	0	11µM	0	0	0
O=C(N/N=C/c1ccccn1)c1[nH]c2ccc([N+](=O)[O-])cc2c1-c1ccccc1	?	0	0	0	32µM	0
N/C(=N\OC(=O)c1ccc(Br)cc1)c1cccc([N+](=O)[O-])c1	0	0	10µM	0	0	0
Cc1cc(C)cc(NC(=S)/N=C(\N)Nc2nc(C)c3ccccc3n2)c1	0	0	15.8µM	0	-	0
Cc1ccc(NC(=O)CN2C(=O)N/C(=C\c3cccn3-c3ccc(C(=O)O)cc3)C2=O)cc1	-	0	-	-	-	-
O=C(c1cccc(Cl)c1)N1CCC(=O)N([C@H](COCc2ccccc2)Cc2ccccc2)CC1	0	0	0	0	?	0
Cc1cc(-c2ccc([N+](=O)[O-])cc2)nc2ccccc12	0	0	0	0	0	0
CCOc1cc(C2Sc3ccccc3NC3=C2C(=O)c2ccccc23)ccc1O (stereo not given)	-	0	11µM	0	?	0
CCSc1nnc(NC(=O)CSc2nccn2-c2cccc(C)c2C)s1	0	0	16µM	0	0	0
O=C(CSc1nc2ccccc2s1)Nc1ncccn1	0	0	0	0	0	0
Cc1cc(C)nc(Sc2ccc([N+](=O)[O-])cc2[N+](=O)[O-])n1	0	0	0	0	-	0
Cc1ccc(Nc2nc(CSc3nnnn3C3CC3)cs2)cc1C	-	0	-	-	-	-
CCOC(=O)c1cn2nc(SCc3ccccc3)nc2nc1C	0	0	16µM	0	0	0
CCc1nc2c(OCc3ccc(Cl)cc3Cl)cccn2c1N(C)C(=O)c1ccccc1F	0	0	17.8µM	0	?	0
SMILES	aSyn yeast inh	LDHA block	TDP43 rescue	Abeta rescue	FUS yeast rescue	PTHR1 ag
CCCCCn1nc(C(=O)Nc2nc(-c3ccccn3)cs2)c2ccccc2c1=O	-	0	-	-	-	-
N/C(=N\OC(=O)CC1CCCCC1)c1ccccn1	0	0	15.8µM	0	0	0
O=C(c1ccco1)N(Cc1cccnc1)c1nc2c(F)cccc2s1	-	0	0	0	0	0
O=C(Nc1ccccc1)C(Cl)C(=O)c1ccccc1 (stereo not given)	0	0	0	0	0	0
N/C(=N\OC(=O)Cc1ccc(-c2ccccc2)cc1)c1ccccn1	0	0	12.6µM	0	0	0
O=c1oc2ccccc2c2oc3cc(O)c(O)cc3c12	0	0	0	0	8.9µM	0
N/C(=N\OC(=O)c1ccc(Cl)cc1)c1ccccn1	0	0	10µM	0	0	0
CN=C(Nc1cc(Cl)ccc1Cl)SC1CC(=O)N(c2ccc(C(=O)OC)cc2)C1=O (stereo not given)	?	0	25.1µM	?	?	0
COc1ccccc1Nc1nc(N)nc(CSC(=S)N2CC(C)CC(C)C2)n1 (stereo not given)	0	0	25.1µM	0	0	0
Cc1ccccc1/C=C/C(=O)c1cc2ccccc2o1	-	0	-	-	-	-
CCCNC(=O)c1cnn2c(C(F)F)cc(-c3ccccc3)nc12	-	0	12.6µM	0	0	0
O=C(c1ccccc1)N1CCN(c2ncccn2)CC1	0	0	0	0	0	0
CCn1c2ccccc2c2cc(/C=N/n3cnnc3)ccc21	?	0	?	0	0	0
Cc1cc(SCC(=O)OCC(=O)NCC2CCCO2)c(C)cc1Br (stereo not given)	0	0	25.1µM	0	0	0
CN1CCN(CCCNC(=O)c2nc3ccccc3c(=O)[nH]2)CC1	-	0	-	-	-	-
CCc1nc(SCc2cc(Cl)ccc2OC)n[nH]1	16µM	0	?	0	0	0
CN=c1c([N+](=O)[O-])nn(-c2ccc3c(c2)OCCO3)n1O	0	0	?	0	0	0
CCOc1ccccc1NC(=O)c1sc2nc(C)nc(N3CCOCC3)c2c1C	0	0	7.94µM	0	0	0
c1ccc(-c2csc(-n3cnnn3)n2)cc1	0	0	11.2µM	0	0	0
Fc1ccc2cnc(-c3ccccc3)c(-c3cccc(C(F)(F)F)c3)c2c1	0	0	0	0	0	0
c1coc(-c2nc(-c3ccc4c(c3)OCCCO4)cs2)c1	-	0	-	-	-	-
Cc1cc(C)n(-c2ccc(C(=O)OCC(=O)NC3CCC(C)CC3)cc2)n1 (stereo not given)	-	0	-	-	-	-
C#CC(CC)(CC)NC(=O)CSc1nc2cc(Cl)ccc2s1	-	0	-	-	-	-
C/C(=N/Nc1c(F)c(F)nc(F)c1F)c1ccc(C)c([N+](=O)[O-])c1	-	0	-	-	-	-
CCCNC(=O)NNC(=O)c1cc(-c2ccc(Cl)cc2)nc2ccccc12	-	0	-	-	-	-
SMILES	aSyn yeast inh	LDHA block	TDP43 rescue	Abeta rescue	FUS yeast rescue	PTHR1 ag
C[C@@H](c1ccccc1)N1C[C@@H](COCc2ccccc2)Oc2cc(N3CC[C@H](O)C3)ccc2S1(=O)=O	0	0	?	0	?	0
COC1=C(Nc2ccc(OC)cc2)C(=O)c2ccccc2C1=O	0	0	18µM	0	0	0
CCCc1sc(C(=O)OCCOc2ccc(S(N)(=O)=O)cc2)cc1CC	-	0	-	-	-	-
COc1ccc(OCC(=O)Nc2cccc3cccnc23)cc1	-	0	12.6µM	0	0	0
COc1ccc(OC(F)(F)F)cc1CC1(C)C(=O)Nc2ccc(-c3ccsc3)cc21 (stereo not given)	0	0	14.1µM	0	0	0
O=C(Cc1cccs1)N(Cc1ccccn1)C1CC1	-	0	-	-	-	-
CCNC(=O)NC(=O)COC(=O)c1cc(C)nc2ccccc12	-	0	-	-	-	-
COc1cccc(-n2ccnc2SCC(=O)Nc2cccc(C)c2C)c1	0	0	16µM	0	0	0
Nc1nccnc1C(=O)NCC(=O)NC1CC1	-	0	-	-	-	-
COc1ccc(-n2nc(C(=O)NCC(=O)NCC3COc4ccccc4O3)c3ccccc3c2=O)c(OC)c1 (stereo not given)	0	0	0	0	0	0
COc1ccccc1N1CCN(C(=O)c2cc(C)no2)CC1	-	0	-	-	-	-
